aSyn 5UTR act: Activators via SNCA 5'UTR binding, MLPCN. alpha-synuclein 5'UTR reporter, activators screen. activity score, % (tested at 7.5 µM), hits read low. 300,000 compounds, 7.1% hits; in the data active = activity score below about -60%
The depositor's hits bear a star. These entries were drawn from the full list.

SMILES	aSyn 5UTR act
O=C(c1cnn(-c2cccc(F)c2)c1)c1ccccc1O	-194*
CC(=O)Nc1ccc(-c2cc(N)n(-c3ccccc3)n2)cc1	-162*
CNc1ncc(C(=O)c2ccc(Cl)c(Cl)c2)s1	-149*
CCCOc1ccc(-c2cn3ccccc3n2)cc1[N+](=O)[O-]	-114*
COc1ccc2nc3cccc(OC)c3nc2c1	-105*
N#C/C(=C\c1ccc([N+](=O)[O-])cc1)C(=O)Nc1ccccc1O	-112*
O=C(O)c1cccc(NC(=S)N/N=C/c2cccc(O)c2)c1	58
Clc1ccc(-c2nnc(N3CCOCC3)o2)cc1	-71*
Cc1ccn2c(C(=O)c3ccc(Cl)cc3)cnc2c1	-81*
COc1ccc(C(=O)/C(=C\c2sccc2C)c2nc3ccccc3o2)cc1	-68*
Cc1ccc(NC(=O)CCCc2ccccc2)c([N+](=O)[O-])c1	-76*
CCCOc1ccc(-c2c(=O)n(OCC(=O)OCC)c3ccccc3[n+]2[O-])cc1	-88*
CC(=O)c1cccc(NC(=O)c2cc(=O)c3ccccc3o2)c1	-62*
O=C(NCc1ccco1)c1ccc(Cn2c(=O)c3ccccc3n(Cc3cccc(Cl)c3)c2=O)cc1	64
O=C1CCCCC/C1=N/Nc1ccc(OCc2ccccc2)cc1	-74*
CC(=O)Nc1cccc(C(=O)/C=C/c2ccc(C)cc2)c1	-123*
O=C(O)C(=O)/C(=C\c1ccc(Cl)cc1)c1ccc2ccccc2n1	-226*
O=C(Nc1ccc(CN2CCOCC2)cc1)c1cc2ccccc2o1	-71*
CCOc1ccc(-n2nc3ccc(NC(=O)c4ccc5c(c4)OCCO5)cc3n2)cc1	47
CCCn1cc(NC(=O)c2cc(-c3ccccc3)on2)cn1	-134*
Nc1n[nH]c2ccccc12	-62*
Cc1ccc(C(C)(C)NC(=O)C2CCC(=O)N(C3CCCCCC3)C2)cc1 (stereo not given)	-147*
COc1cccc2cc(CC(=O)c3ccc(C)cc3C)c(=O)oc12	-185*
Cc1ccc2c(Cl)c(C(=O)Nc3cccnc3)sc2c1	-73*
Cc1ccsc1C(=O)OCC(=O)NCCC1=CCCCC1	-81*
SMILES	aSyn 5UTR act
O=C(COc1ccc2ccccc2c1Br)NC(=S)Nc1cccc(CO)c1	-66*
CCC(=O)NCCc1nc2cc(NC(=O)c3ccccc3OC)ccc2n1C	-71*
Cc1ccsc1C(=O)N/N=C/c1ccc2c(c1)OCO2	-99*
N/C(=N\OC(=O)c1cccc2ccccc12)c1cccnc1	-184*
O=C(CSc1cccs1)NCCc1ccccc1	-64*
Cc1cc(N2CCN(c3nc(-c4ccc([N+](=O)[O-])cc4)cs3)CC2)c2ccccc2n1	66
CC(CNC(=O)c1ccc(OC2CCN(Cc3ccccn3)CC2)cc1)c1ccccc1 (stereo not given)	-97*
CN(Cc1ccsc1)C(=O)Cn1cc(Br)ccc1=O	-97*
Cc1ccc(NC(=O)CC2COc3ccccc3O2)cc1 (stereo not given)	-89*
Cc1cc2oc(C(=O)Nc3nonc3C)c(C)c2cc1C	-175*
O=C(Cn1nnc(-c2ccccc2)n1)N1CCCCC1	-70*
O=c1cc(-c2cccc(F)c2)[nH]c2ccccc12	87
Cc1nc2ccc(NC(=O)c3ccc([N+](=O)[O-])cc3)cc2[nH]1	-106*
O=c1[nH][nH]c(-c2ccccc2O)c1C(C[N+](=O)[O-])c1ccc(Cl)cc1Cl (stereo not given)	-83*
O=[N+]([O-])c1ccccc1N/N=C/c1c[nH]c2ccccc12	-105*
COc1ccc(N2C(=O)c3ccccc3NC23CCC(C)CC3)cc1 (stereo not given)	-106*
O=C(CC(Nc1ccc(F)cc1)C(=O)OCC(=O)c1cccs1)c1ccccc1 (stereo not given)	-113*
O=C(Nc1ccc(Cl)c(Cl)c1)c1cccnc1	-102*
O=c1cc(-c2ccc3c(c2)OCCO3)oc2ccc(Cl)cc12	-149*
Cc1ccc(SC[C@H](c2ccccc2)N2CCN(C)CCC2=O)cc1	-138*
CC[C@H]1OC(=O)C[C@@H](O)[C@H](C)[C@@H](O[C@@H]2O[C@H](C)C[C@H](N(C)C)[C@H]2O)[C@@H](CC=O)C[C@@H](C)C(=O)C=C[C@]2(C)O[C@H]2[C@@H]1C	-147*
CC(C)(C)C(=O)Nc1nc(-c2ccc3c(c2)OCO3)cs1	-147*
Cc1ccsc1CCNC(=O)C1CCC(=O)N(CCc2cccc(F)c2)C1 (stereo not given)	-102*
COC(=O)c1ccc(COC(=O)CNC(=O)c2ccc(-c3ccccc3)cc2)cc1	-87*
Cc1c(NC(=O)c2ccc3nsnc3c2)cccc1[N+](=O)[O-]	-68*
SMILES	aSyn 5UTR act
COc1ccc(/C=N/Nc2ccc([N+](=O)[O-])cc2)cc1O	-298*
CCCCc1c(O)nc(SCC(=O)c2ccccc2)[nH]c1=O	-87*
CCCNc1nc(Cl)nc(Nc2ccc(Cl)cc2)n1	-63*
Nc1ccc(/C=C/C(=O)c2cccs2)cc1	-135*
COC(c1ccccc1)c1nnc(CCC(=O)N(C)C(C2CC2)C2CC2)o1 (stereo not given)	-147*
COc1ccc(C2=NN3C(C2)c2ccccc2OC3c2cccs2)cc1 (stereo not given)	-190*
OCCCNc1cc(-c2ccnc(Nc3cccc(Cl)c3)n2)ccn1	110
COc1ccc(-c2cc(C(=O)NCC(C)C)no2)cc1	-99*
O=c1c2c(nc3cc(-c4ccccc4Cl)[nH]n13)CCS2	-149*
O=C(NNC(=S)Nc1ccc(Br)cc1)c1ccccc1	-107*
COc1cc(/C=N/Nc2nc(Nc3ccccc3)nc(-n3nc(C)cc3C)n2)cc(OC)c1OC	-68*
O=C(Nc1ccccc1)Nc1nnc(-c2ccccc2)s1	-162*
CCc1ccc(OCc2ccc(C(=O)OC)o2)cc1	-220*
Cc1ccsc1C1NC(=O)c2c(sc3c2CCCC3)N1 (stereo not given)	-218*
COc1cccc(C(=O)NC(=S)Nc2cccnc2)c1	-153*
Cc1ccc(N2C(=O)/C(=C/c3ccco3)SC2=S)cc1	-94*
S=c1nc2ccccc2c2nc(-c3ccccc3)[nH]n12	-64*
Cc1nc(/C=C/c2ccccc2)cc(/C=C/c2ccccc2)n1	-104*
CCCn1cnc2cc(NC(=O)c3cccs3)ccc21	-113*
COc1ccc2cc(C(=O)c3ccccc3)c(=O)oc2c1	-151*
C=CCn1c(SCc2c(C)noc2C)nc2sc3c(c2c1=O)CCCCC3	65
CCOc1cc(-c2nc3ccccc3s2)ccc1O	-98*
O=[N+]([O-])c1nn(-c2ccc3c(c2)OCCO3)n(O)c1=NCc1ccc(F)cc1	-124*
COc1cc2c(OC(C)=O)c3c(c(-c4ccc5c(c4)OCO5)c2cc1OC)C(=O)OC3	113
O=C1c2ccsc2SCCN1Cc1ccccc1	-65*
SMILES	aSyn 5UTR act
Cc1ccccc1Cn1ccc(-c2ccc3c(c2)OCO3)n1	-130*
O=C(Nc1nnc(-c2ccco2)s1)C1CC1	-76*
CC(C)Cc1cc(C(=O)NCc2cccs2)no1	-164*
C=CCNC(=O)COc1ccc(Br)cc1Cl	-103*
c1cncc(-c2nc(-c3ccc4c(c3)OCCO4)cs2)c1	-94*
COc1ccc(OCc2cccc(C(=O)Nc3ccc(CN4CCCCC4)cc3)c2)cc1	-112*
O=C(NNC(=O)c1ccccc1O)c1ccc(Br)cc1	-116*
